# Measurements taken from PubChem BioAssay (NCI).
# Compounds without any hit were thinned out: in the full panel of roughly 83,000, 20% have a hit.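 Interpretation: 100, growth as untreated; towards 0, rising growth inhibition; 0, no net growth; 0 to -100, cell death. Compounds scoring below 10 were considered active.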 Unmarked numbers belong to inactive results. The source made the active and inactive calls.
# Tested on: OVCAR-4 ovarian
# Assay: NCI-60 one-dose screen, 48 h (100 = growth as untreated, 0 = no growth, -100 = all killed)
# Conditions: 10 µM unless noted
# Protocol: Growth inhibition of the OVCAR-4 human tumor cell line is measured as a screen for anti-cancer activity. Cells are grown in 96 well plates and exposed to the test compound for 48 hours. Compounds are tested at a single concentration, which is 10^-5 M for most compounds. The reported endpoint is percent growth (GI% or GIPRCNT), where numbers from 0 - 100% represent growth inhibition, and numbers from -100% - 0 represent cell death. For example, a value of 40 represents 60% growth inhibition. A value of 0 means no net growth occurred over the course of the experiment. A value of -40 indicates 40% of cells at the beginning of the experiment died by the end of the experiment. A value of -100 means all cells are dead at the end of the experiment.
# NCI-60 Human Tumor Cell Lines Screen was performed using the standard one-dose NCI protocol, which is described in more detail at https://dtp.cancer.gov/discovery_development/nci-60/default.htm.
# Compounds with GIPRCNT values below 10 were considered active. Activity score was based on GIPRCNT using the following formula: […]
# Score is 0 for GIPRCNT values of 100 or above, 50 for GIPRCNT values of 0, and 100 for GIPRCNT values of -100.
row,Structure (SMILES),growth
1,OCc1cnc2ccccc2c1NC1CCCCCC1,86.3%
2,O=C(C[n+]1cccc2ccccc21)c1ccc(O)c(O)c1,55.1%
3,COc1ccc(C(=O)c2cc(C)c(OC)c(C)c2)c(OC)c1OC(=O)C(Cl)Cl,46.7%
4,CC(=O)[C@@H]1CC[C@]2(CO)CC[C@]3(C)[C@H](CC[C@@H]4[C@@]5(C)CCCNC(C)(C)[C@@H]5CC[C@]43C)[C@@H]12,101%
5,O=S(=O)(NCCNc1nccc(-c2c(-c3cccc(O)c3)nc3occn23)n1)c1cccc(F)c1,121%
6,O=C(Nc1ccc(NC(=O)c2cc(=O)[nH]c3ccccc23)cc1)Nc1cccc(Cl)c1,78.8%
7,CCN(c1ccccc1)S(=O)(=O)c1cc([N+](=O)[O-])ccc1Cl,25.1%
8,Cn1cc(-c2csc(-c3c[nH]c4ccccc34)n2)c2ccnc(Cl)c21,48.5%
9,COc1ccc(C(C)=O)c(OC)c1,103%
10,CC(=O)Oc1ccc(/C=N/NC(N)=S)nc1,56%
11,N#CC1=C(/N=C/c2ccccc2)Oc2c(ccc3ccccc23)C1c1ccc([N+](=O)[O-])cc1 (stereo not given),88.2%
12,COc1cc2c(=O)n(CCCN(C)C)c3c4cc5c(cc4ccc3c2cc1OC)OCO5,69.9%
13,CCOC(=O)[C@@H]1CCCN(S(=O)(=O)c2ccc(S(=O)(=O)N(CC)CC)c(F)c2)C1,75.5%
14,CCN(CC)CCCC(C)Nc1cc(O)cc2cccnc12 (stereo not given),84.2%
15,CCNc1nc2ccc(Nc3ccnc4cc(Cl)ccc34)cc2[nH]1,82.6%
16,CC(C)(C)CC(C)(C)n1nnnc1C(NC12CC3CC(CC(C3)C1)C2)c1ccccc1 (stereo not given),88.4%
17,CC(C)c1ccc(Nc2ccc3c(OCCCN4CCN(C)CC4)cccc3n2)cc1,74.2%
18,C#CCNC(=O)[C@H](Cc1ccccc1)NC(=O)[C@]12CC[C@@H](C(=C)C)[C@@H]1[C@H]1CC[C@@H]3[C@@]4(C)CCC(=O)C(C)(C)[C@@H]4CC[C@@]3(C)[C@]1(C)CC2,81.6%
19,COc1cc(/C=N/NC(=O)c2cnn3c2NC(c2ccccc2)C3)ccc1Oc1ccccc1 (stereo not given),31.7%
20,COc1ccc(-c2nc([C@@H](C)Sc3nc(N)cc(N)n3)c(C)s2)cc1OCCN1CCOCC1,106%

row,Structure (SMILES),growth
1,COc1ccc(-c2nc3sccn3c2/C=C/C(=O)c2ccc3c(c2)OCO3)cc1,46.1%
2,COc1ccc(C(=O)c2nc3ccccc3n2CC(=O)c2ccc(Cl)cc2)cc1,43.3%
3,COc1ccc(C(=O)c2cc(C)c(OC)c(C)c2)c(OC)c1N(C(=O)CCl)C(=O)CCl,44.9%
4,CCCCCN1C=C/C(=C\C(=O)N(C)c2ccccc2Br)c2ccccc21,83.5%
5,Cn1ccnc1C(=O)/C=C/c1ccc(CC(=O)Nc2ccc(Cl)cc2)cc1,36.9%
6,COc1cccc(-c2nc3occn3c2-c2ccnc(NCCCNS(=O)(=O)c3ccc(C(F)(F)F)cc3)n2)c1,76.4%
7,COc1cc(C2C3=C(COC3=O)N(CCO)c3cc4c(cc32)OCO4)cc(OC)c1OC (stereo not given),28.5%
8,O=S(=O)(NCCNc1nccc(-c2c(-c3cccc(O)c3)nc3occn23)n1)c1ccc(C(F)(F)F)cc1,118%
9,Cc1cc2cc3ccc(N(C)C)cc3nc2cc1N,-11.9% (active)
10,O=C(Nc1ccccc1C(=O)N/N=C(\c1ccccc1)c1ccccn1)c1ccc(F)cc1,-5.03% (active)
11,COc1ccc(NC(=O)c2cc(NCc3cc(O)ccc3O)ccc2O)cc1,91.9%
12,Cc1ccc(/C=N/NC(=O)CSc2nc3ccccc3c(=O)n2Cc2ccc(S(N)(=O)=O)cc2)cc1,106%
13,O=Cc1cc2ccccc2nc1Oc1ccc(C(F)(F)F)cc1,98.6%
14,Cc1cc2nc3c4cccc(O)c4n(CCN(C)C)c3nc2cc1C,44.4%
15,CCOC(=O)CCN(CC(C)C)C(=S)Nc1ccccc1,112%
16,COc1ccc(C(=O)CC#N)cc1,107%
17,CN(C)c1ccc(C2C(C#N)=C(/N=C/c3ccccc3)Oc3c2ccc2ccccc32)cc1 (stereo not given),97.4%
18,Cc1cc2c(c(C)c1Cl)C(=O)/C(=C/c1ccc(O)c(O)c1)O2,96.3%
19,Cc1c2cc[nH]c(=O)c2c(C)c2c1[nH]c1cc(OCCN3CCN(C)CC3)ccc12,-1.71% (active)
20,C=CCn1c(-c2ccc(-c3nc4ccc(C)cc4[nH]3)cc2)n[nH]c1=S,90.4%
